Source: the supplement of paper PMC10849652
Targets with a hit are over-represented here; the source holds about 8,800 in all. About 0.5% of all pairs of compound and target were hits.

Tests used:
Assay in all cases: log2 fold change, soluble protein after heating vs DMSO (PISA); higher = thermal stabilisation; K562 lysate, 10 uM; active = over 0.2 and 3.5 SD of the protein, either way, in both replicates (recomputed)
erlotinib = compound: C#Cc1cccc(Nc2ncnc3cc(OCCOC)c(OCCOC)cc23)c1 [erlotinib]
Summary of the method: (§1)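 K562 pellets were dounce-homogenised in PBS pH 7.4 containing 1 mM MgCl2, and the crude extract, at 1 mg/mL protein, was exposed to 10 μM compound for 30 min. Aliquots were heated for 3 min across 48°C-58°C, pooled, brought to 0.5% NP-40 at 4°C and spun at 21,000xg for 90 min, with the supernatant taken as soluble protein. TMTpro 16plex LC-MS/MS with equalised channel sums quantified that protein. Values are log-two fold changes in thermal stability relative to solvent controls, taken from duplicates.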

[1] = compound: C/C(=N\NC(=O)C1=CC(=CC=C1)S(=O)(=O)N2CCOCC2)/C3=C(C=CC(=C3)Cl)O
Summary of the method: as §1

[2] = compound: C1=CC(=CC=C1C2=NC3=C(N2)C=C(C=C3)C(=O)N)OC4=CC=C(C=C4)Cl
Summary of the method: as §1

[3] = compound: C1=CC2=C(C=CC(=C2)/C=C\3/C(=O)NC(=NCC4=CC=CS4)S3)N=C1
Summary of the method: as §1

[4] = compound: C1=CC=C(C=C1)C2=NC(=C(N2)C3=CC=NC=C3)C4=CC(=C(C=C4)Cl)O
Summary of the method: as §1

[5] = compound: C1=CC=C2C(=C1)C3=NNC4=CC=CC(=C43)C2=O
Summary of the method: as §1

[6] = compound: C1CCN(C1)C(=O)NC2=CC=CC(=C2)NC3=NC=C(C(=N3)NCCC4=CN=CN4)Br
Summary of the method: as §1

[7] = compound: C1CN(CCC1(CC2=CC=C(C=C2)Cl)N)C3=NC=NC4=C3C=CN4
Summary of the method: as §1

IRAK-1-4 Inhibitor I = compound: C1COCCN1CCN2C3=CC=CC=C3N=C2NC(=O)C4=CC(=CC=C4)[N+](=O)[O-] [IRAK-1-4 Inhibitor I]
Summary of the method: as §1

[8] = compound: C1=CC2=NC=CN=C2C=C1/C=C/3\C(=O)NC(=O)S3
Summary of the method: as §1

Measured: log2 fold change

CYP2S1 isoform 2 (UniProt Q96SQ9)
inactive: erlotinib -0.026 | [1] -0.291 | [2] -0.018 | [3] -0.096 | [4] 0.07 | [5] -0.123 | [6] -0.198 | [7] 0.08 | IRAK-1-4 Inhibitor I -0.044

CIC (UniProt I3L1Q4)
inactive: [8] -0.03

CLASP2 (UniProt O75122)
inactive: [1] -0.114 | [3] 0.12 | [8] -0.225 | [4] -0.044 | [5] -0.059 | [6] 0 | [7] 0.023 | IRAK-1-4 Inhibitor I -0.017

CNK3/IPCEF1 isoform 2 (UniProt G9CGD6)
inactive: erlotinib 0.065 | [1] -0.008 | [2] 0.038 | [3] -0.082 | [4] -0.051 | [5] 0.053 | [6] 0.014 | [7] -0.048 | IRAK-1-4 Inhibitor I 0.105

CXCL14 (UniProt O95715)
UniProt O95715, sequence (O95715 whole entry, looked up): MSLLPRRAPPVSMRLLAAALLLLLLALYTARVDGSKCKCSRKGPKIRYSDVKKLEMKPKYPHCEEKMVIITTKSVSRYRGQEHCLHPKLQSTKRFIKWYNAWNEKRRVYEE
inactive: [1] 0.119 | [3] -0.094 | [8] -0.09 | [5] -0.268 | [6] -0.444 | [7] 0.119

CNOT2 (UniProt F8VRS8)
inactive: erlotinib 0.307 | [2] 0.101

DESI2 (UniProt Q9BSY9)
UniProt Q9BSY9, sequence (Q9BSY9 whole entry, looked up): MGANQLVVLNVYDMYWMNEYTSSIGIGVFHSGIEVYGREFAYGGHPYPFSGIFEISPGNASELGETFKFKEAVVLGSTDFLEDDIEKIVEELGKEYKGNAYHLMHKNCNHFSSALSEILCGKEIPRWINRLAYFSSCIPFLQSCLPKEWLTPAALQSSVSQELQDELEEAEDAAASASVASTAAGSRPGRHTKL
inactive: [1] 0.195 | [3] -0.043 | [5] 0.119 | [6] 0.002 | [7] 0.067

DALRD3 (UniProt Q5D0E6)
inactive: erlotinib 0.034 | [1] 0.152 | [2] 0.05 | [3] -0.413 | [5] 0.021 | [6] 0.031 | [7] -0.068

CHEK2 (UniProt O96017)
inactive: erlotinib -0.042 | [1] -0.006 | [3] 0.05 | [8] 0.053 | [4] 0.018 | [5] 0.148 | [6] 0.11 | [7] -0.035 | IRAK-1-4 Inhibitor I -0.031

DAPK1 isoform 3 (UniProt P53355)
inactive: erlotinib -0.015 | [1] -0.17 | [2] -0.306 | [3] -0.274 | [4] 0.061 | [5] 0.181 | IRAK-1-4 Inhibitor I 0.008

DNM2 isoform 4 (UniProt P50570)
inactive: erlotinib 0.099 | [2] 0.107 | [4] 0.072 | [6] -0.11 | [7] -0.011 | IRAK-1-4 Inhibitor I 0.133

DNA2 (UniProt P51530)
inactive: erlotinib -0.019 | [1] 0.071 | [2] -0.054 | [3] -0.163 | [4] -0.032 | [5] 0.044 | [6] 0.027 | [7] 0.077 | IRAK-1-4 Inhibitor I -0.033

CSAD isoform 3 (UniProt Q9Y600)
UniProt Q9Y600, sequence (Q9Y600 whole entry, looked up): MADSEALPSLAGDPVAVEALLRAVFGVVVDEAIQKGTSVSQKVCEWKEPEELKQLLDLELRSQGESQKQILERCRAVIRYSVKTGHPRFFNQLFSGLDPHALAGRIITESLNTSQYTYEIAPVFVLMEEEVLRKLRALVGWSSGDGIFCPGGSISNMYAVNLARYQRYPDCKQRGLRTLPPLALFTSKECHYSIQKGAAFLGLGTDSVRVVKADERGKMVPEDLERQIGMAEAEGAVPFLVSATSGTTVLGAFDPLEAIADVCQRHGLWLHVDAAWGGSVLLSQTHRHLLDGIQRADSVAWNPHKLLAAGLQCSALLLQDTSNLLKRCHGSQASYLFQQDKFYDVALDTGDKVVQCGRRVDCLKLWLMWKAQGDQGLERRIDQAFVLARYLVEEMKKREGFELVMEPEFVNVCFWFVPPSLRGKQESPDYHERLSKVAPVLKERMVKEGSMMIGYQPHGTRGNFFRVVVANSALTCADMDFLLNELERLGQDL
inactive: erlotinib -0.02 | [2] 0.064 | [8] -0.115 | [4] 0.044 | IRAK-1-4 Inhibitor I -0.02

CSNK1A1 isoform 3 (UniProt P48729)
inactive: [4] -0.006 | IRAK-1-4 Inhibitor I 0.088

DHX32 (UniProt Q7L7V1)
UniProt Q7L7V1, sequence (Q7L7V1 whole entry, looked up): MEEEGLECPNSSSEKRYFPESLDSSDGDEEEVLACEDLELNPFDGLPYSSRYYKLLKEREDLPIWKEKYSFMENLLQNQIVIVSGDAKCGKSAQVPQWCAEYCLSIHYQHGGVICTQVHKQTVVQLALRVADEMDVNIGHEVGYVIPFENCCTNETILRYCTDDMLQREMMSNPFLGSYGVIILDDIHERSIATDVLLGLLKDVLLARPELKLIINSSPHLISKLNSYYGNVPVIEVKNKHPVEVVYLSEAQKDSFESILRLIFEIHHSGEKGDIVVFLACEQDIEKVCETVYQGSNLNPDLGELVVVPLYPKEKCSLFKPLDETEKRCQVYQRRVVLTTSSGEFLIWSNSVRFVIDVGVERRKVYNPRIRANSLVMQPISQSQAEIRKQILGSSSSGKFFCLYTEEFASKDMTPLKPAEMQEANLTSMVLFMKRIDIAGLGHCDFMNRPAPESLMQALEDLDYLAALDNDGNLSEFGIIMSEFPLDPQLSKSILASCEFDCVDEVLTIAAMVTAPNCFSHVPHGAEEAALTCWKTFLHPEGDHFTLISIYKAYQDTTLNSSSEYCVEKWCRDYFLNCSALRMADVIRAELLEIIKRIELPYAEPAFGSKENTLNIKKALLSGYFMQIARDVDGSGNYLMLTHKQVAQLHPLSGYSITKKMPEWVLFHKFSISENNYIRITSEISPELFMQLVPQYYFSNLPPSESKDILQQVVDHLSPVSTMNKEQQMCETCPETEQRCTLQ
inactive: erlotinib -0.083 | [1] -0.091 | [2] 0.098 | [3] -0.052 | [4] 0.013 | [5] 0.038 | [6] -0.145 | [7] 0.044 | IRAK-1-4 Inhibitor I 0.036

DHRS13 (UniProt Q6UX07)
UniProt Q6UX07, sequence (Q6UX07 whole entry, looked up): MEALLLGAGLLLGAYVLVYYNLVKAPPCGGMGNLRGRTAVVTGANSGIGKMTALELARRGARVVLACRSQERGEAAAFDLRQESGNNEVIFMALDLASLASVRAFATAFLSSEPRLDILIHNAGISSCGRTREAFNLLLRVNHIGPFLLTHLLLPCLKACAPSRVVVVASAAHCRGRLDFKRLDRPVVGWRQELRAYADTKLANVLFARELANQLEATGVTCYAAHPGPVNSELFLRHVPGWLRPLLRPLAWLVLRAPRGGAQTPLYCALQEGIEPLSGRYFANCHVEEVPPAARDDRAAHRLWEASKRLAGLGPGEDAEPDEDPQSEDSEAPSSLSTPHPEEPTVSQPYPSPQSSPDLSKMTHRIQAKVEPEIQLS
inactive: erlotinib 0.227 | [2] -0.074 | [8] -0.142 | [4] 0.133 | IRAK-1-4 Inhibitor I -0.162

CPLX1 (UniProt O14810)
UniProt O14810, sequence (O14810 whole entry, looked up): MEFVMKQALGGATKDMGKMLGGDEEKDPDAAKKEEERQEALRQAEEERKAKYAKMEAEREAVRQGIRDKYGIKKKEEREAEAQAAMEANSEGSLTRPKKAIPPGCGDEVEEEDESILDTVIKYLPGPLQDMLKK
inactive: [1] -0.059 | [3] 0.062 | [4] 0.012 | [5] 0.114 | [6] 0.012 | [7] -0.048 | IRAK-1-4 Inhibitor I 0.027

COPS9 (UniProt Q8WXC6)
UniProt Q8WXC6, sequence (Q8WXC6 whole entry, looked up): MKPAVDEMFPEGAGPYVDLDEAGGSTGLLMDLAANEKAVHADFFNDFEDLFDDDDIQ
inactive: erlotinib -0.01 | [2] -0.362 | [4] 0.081 | IRAK-1-4 Inhibitor I -0.371

DLGAP5 isoform 3 (UniProt Q15398)
inactive: [8] -0.009

CYP4V2 (UniProt Q6ZWL3)
UniProt Q6ZWL3, sequence (Q6ZWL3 whole entry, looked up): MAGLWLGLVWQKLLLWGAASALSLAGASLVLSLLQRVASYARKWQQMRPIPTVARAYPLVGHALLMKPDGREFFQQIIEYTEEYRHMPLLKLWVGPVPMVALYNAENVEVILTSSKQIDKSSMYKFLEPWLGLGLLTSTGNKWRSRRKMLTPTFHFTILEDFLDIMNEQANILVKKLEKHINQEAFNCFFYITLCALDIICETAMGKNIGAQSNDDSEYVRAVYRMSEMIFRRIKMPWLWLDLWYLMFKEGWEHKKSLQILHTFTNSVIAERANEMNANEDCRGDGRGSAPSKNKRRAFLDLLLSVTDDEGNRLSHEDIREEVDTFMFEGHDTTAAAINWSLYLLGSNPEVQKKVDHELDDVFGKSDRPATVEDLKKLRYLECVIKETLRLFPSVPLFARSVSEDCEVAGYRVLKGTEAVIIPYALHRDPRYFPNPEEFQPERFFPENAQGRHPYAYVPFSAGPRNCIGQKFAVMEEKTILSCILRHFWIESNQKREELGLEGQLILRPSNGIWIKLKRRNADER
inactive: erlotinib -0.07 | [2] 0.014 | [8] 0.126 | [4] 0.099 | IRAK-1-4 Inhibitor I 0.074

DDR1 isoform 5 (UniProt Q08345)
UniProt Q08345, sequence (Q08345 whole entry, looked up): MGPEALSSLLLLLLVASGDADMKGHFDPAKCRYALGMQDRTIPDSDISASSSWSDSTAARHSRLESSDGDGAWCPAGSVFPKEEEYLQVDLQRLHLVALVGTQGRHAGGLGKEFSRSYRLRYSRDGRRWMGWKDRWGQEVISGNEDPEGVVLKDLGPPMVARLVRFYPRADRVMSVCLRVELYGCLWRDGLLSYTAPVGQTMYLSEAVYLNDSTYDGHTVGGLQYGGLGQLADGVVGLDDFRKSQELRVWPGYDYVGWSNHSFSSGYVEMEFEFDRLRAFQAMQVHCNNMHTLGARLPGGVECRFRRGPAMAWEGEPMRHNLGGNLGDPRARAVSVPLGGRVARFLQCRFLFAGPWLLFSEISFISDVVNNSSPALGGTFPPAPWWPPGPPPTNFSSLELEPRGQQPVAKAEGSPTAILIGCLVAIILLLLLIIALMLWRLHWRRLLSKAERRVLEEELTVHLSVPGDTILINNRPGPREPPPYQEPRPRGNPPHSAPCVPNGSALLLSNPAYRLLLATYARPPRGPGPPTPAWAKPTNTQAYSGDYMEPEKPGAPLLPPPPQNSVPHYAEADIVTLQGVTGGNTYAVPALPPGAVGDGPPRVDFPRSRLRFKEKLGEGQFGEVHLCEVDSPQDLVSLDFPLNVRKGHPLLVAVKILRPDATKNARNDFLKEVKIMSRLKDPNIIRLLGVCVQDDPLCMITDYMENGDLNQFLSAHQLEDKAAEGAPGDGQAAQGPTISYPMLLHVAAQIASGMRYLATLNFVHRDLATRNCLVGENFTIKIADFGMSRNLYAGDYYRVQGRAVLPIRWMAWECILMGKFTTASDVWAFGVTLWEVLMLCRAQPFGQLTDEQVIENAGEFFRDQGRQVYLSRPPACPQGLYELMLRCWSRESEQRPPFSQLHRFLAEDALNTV
inactive: [8] 0.044 | [4] 0.04 | [6] -0.011 | [7] -0.016 | IRAK-1-4 Inhibitor I 0.097

CLIP1 isoform 2 (UniProt P30622)
UniProt P30622, sequence (P30622 whole entry, looked up): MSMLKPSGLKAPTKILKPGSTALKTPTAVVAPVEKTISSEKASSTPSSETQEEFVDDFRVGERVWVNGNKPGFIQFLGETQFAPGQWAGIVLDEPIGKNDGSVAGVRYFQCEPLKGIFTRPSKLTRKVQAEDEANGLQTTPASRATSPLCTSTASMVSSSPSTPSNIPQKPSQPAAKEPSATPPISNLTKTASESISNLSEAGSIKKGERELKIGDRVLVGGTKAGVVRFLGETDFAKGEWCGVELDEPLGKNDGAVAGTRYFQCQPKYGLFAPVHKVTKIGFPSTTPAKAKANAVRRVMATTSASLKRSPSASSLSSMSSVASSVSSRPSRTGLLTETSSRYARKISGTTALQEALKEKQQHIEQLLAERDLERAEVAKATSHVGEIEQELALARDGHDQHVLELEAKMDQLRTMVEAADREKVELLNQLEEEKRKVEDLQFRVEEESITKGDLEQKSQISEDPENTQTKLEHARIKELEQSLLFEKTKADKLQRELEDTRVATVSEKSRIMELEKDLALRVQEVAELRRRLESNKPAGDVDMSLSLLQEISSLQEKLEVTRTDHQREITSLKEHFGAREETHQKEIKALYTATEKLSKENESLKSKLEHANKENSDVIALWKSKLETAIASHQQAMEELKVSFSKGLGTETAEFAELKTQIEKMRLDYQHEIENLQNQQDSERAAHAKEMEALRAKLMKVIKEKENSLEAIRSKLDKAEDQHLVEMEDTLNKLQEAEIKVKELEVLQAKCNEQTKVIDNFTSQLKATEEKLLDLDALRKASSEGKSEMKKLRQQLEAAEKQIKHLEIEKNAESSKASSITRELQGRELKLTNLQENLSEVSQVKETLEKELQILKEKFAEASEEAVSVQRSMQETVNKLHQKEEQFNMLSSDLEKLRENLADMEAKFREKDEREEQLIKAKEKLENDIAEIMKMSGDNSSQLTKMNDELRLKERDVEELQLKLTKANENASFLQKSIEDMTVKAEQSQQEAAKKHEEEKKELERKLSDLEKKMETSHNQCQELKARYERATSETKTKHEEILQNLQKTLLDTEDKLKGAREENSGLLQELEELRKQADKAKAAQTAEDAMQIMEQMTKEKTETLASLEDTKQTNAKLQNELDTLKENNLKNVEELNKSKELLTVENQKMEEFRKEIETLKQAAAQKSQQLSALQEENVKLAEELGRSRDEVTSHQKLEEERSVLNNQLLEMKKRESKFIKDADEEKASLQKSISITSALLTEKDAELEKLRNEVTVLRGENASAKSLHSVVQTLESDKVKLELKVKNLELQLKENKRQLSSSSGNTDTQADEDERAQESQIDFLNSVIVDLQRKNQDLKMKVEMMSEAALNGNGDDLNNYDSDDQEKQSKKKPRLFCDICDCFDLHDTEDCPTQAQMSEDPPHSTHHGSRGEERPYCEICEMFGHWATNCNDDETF
inactive: erlotinib -0.067 | [2] 0.056 | [8] -0.082 | [4] -0.055 | [6] 0.023 | [7] 0.023 | IRAK-1-4 Inhibitor I 0.026

CRLS1 (UniProt Q9UJA2)
inactive: erlotinib 0.074 | [2] -0.085 | [8] 0.087 | [4] 0.056 | IRAK-1-4 Inhibitor I -0.021

COL6A3 (UniProt P12111)
inactive: erlotinib -0.101 | [2] 0.14 | [8] -0.232 | [4] -0.108 | IRAK-1-4 Inhibitor I -0.071

CLASP1 isoform 4 (UniProt Q7Z460)
inactive: erlotinib 0.199 | [1] -0.041 | [2] 0.04 | [3] -0.262 | [5] -0.029

CHMP4A (UniProt H0YIN6)
inactive: [8] 0.06 | [4] -0.055 | IRAK-1-4 Inhibitor I 0.142

COL12A1 (UniProt Q99715)
inactive: erlotinib -0.016 | [1] -0.009 | [2] 0.01 | [3] -0.008 | [5] -0.053 | [6] 0.059 | [7] 0.065

CSRP2 (UniProt Q16527)
inactive: [8] -0.097 | [6] 0.043 | [7] -0.003

DNAJC24 (UniProt Q6P3W2)
inactive: erlotinib 0.034 | [1] -0.069 | [2] 0.021 | [3] 0.011 | [4] 0.016 | [5] 0.081 | [6] 0.01 | [7] 0.01 | IRAK-1-4 Inhibitor I -0.055

CUX1 isoform 2 (UniProt Q13948)
inactive: erlotinib -0.029 | [1] -0.003 | [2] -0.229 | [3] 0.034 | [4] -0.011 | [5] 0.02 | [6] -0.015 | [7] -0.008 | IRAK-1-4 Inhibitor I 0.029

CINP isoform 3 (UniProt Q9BW66)
inactive: [1] 0.016 | [3] 0.015 | [8] -0.015 | [4] 0.081 | [5] -0.102 | [6] -0.015 | [7] -0.056 | IRAK-1-4 Inhibitor I 0.074
